This is a sample that favours compounds with a hit; in the whole collection about 12% have one here.
HP1b binding inh – HP1-beta chromodomain-methylated histone interaction inhibition; P83916; AlphaScreen HP1-beta / biotin-H3K9me3 peptide binding; Potency, µM (top dose mostly 114 µM), for inactives: at the highest dose activity change, negative = inhibition, hits mostly inhibitors; actives 0.56% (n = 390,000); AID 540317; note: nearly all actives have a fitted effect of over 70% in size
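AlphaScreen: HP1-beta (50 nM) preformed 30 min with biotin-H3(1-18)K9me3 peptide (50 nM) in PBS pH 7.4, 0.01% Tween-20. Compound added for 30 min at RT, then streptavidin donor/nickel chelate acceptor beads (10 ug/mL) for 30 min.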
BAZ2B block – BAZ2B (human) inhibition; Q9UIF8; AlphaScreen BAZ2B-H3K14Ac peptide displacement; Potency, µM (titrated, usually from 114 µM), for the others: at the top dose activity change, negative = inhibition, most hits filed as inhibitors; actives 4.4% (n = 360,000); note: % is set by controls: 0 for no effect and ±100 for the full control effect; nearly all actives have a fitted effect of over 60% in size
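Complex of BAZ2B and biotin-H3K14Ac (50 nM apiece) forms over 30 min at RT, then faces library compounds up to 110 uM for another 30 min; AlphaScreen beads added, 20 min dark incubation, luminescence read.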
G9a block – inhibitors of human histone lysine methyltransferase G9a; G9a H3K9 monomethylation, AlphaScreen, 2 h; Potency, µM (titrated, usually from 102 µM), inactives show at the highest dose activity, negative = inhibition, usual class: inhibitors; actives 8.8% (n = 350,000); note: % is set by controls: 0 for no effect and ±100 for the full control effect; nearly all actives have a fitted effect of over 75% in size
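Readings reflect AlphaScreen signal from monomethyl-H3K9 antibody detection. HMT at 20 nM; substrate b-H3K9 500 nM; cofactor SAM 20 uM; 2 h RT reaction; compounds tested as titrations in qHTS with 15 min preincubation.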
JMJD2A Tudor – inhibitors of human JMJD2A Tudor domain. AlphaScreen JMJD2A-Tudor / H3K4me3 peptide binding. Potency, µM (highest dose often 114 µM), for inactives: top-dose activity change, negative = inhibition, usual class: inhibitors. actives 4.4% (n = 390,000). AID 504339; note: % is set by controls: 0 for no effect and ±100 for the full control effect; nearly all actives have a fitted effect of over 50% in size
Sfp PPTase inh – blocks B. subtilis Sfp PPTase activity. Q9F4F7. Biochemical Sfp PPTase activity, qHTS. Potency, µM, inactives show largest response in the series, negative = inhibition, hits mostly inhibitors. actives 3.5% (n = 310,000). AID 1490;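 note: the enzyme is Sfp with the accession as filed and its product quenches rhodamine fluorescence; 0% = enzyme reaction without inhibitor and -100% = no enzyme wells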
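Buffer: 50 mM Hepes-Na pH 7.6, 10 mM MgCl2, 0.01% Nonidet P-40, 0.01% BSA. Enzyme 15 nM, pre-exposed to compound 15 min; substrates then added and fluorescence change tracked over 30 min.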
PLK1 PBD inh – inhibitors of human PLK1 polo-box domain binding; Potency, µM, for the others: max response, negative = inhibition, hits mostly inhibitors; actives 2.8% (n = 360,000); Plk1 PBD binding of FITC phosphopeptide, fluorescence polarization; note: series mostly up to about 57 µM; % is set by controls: 0 for no effect and ±100 for the full control effect; nearly all actives have a fitted effect of over 65% in size
* = called active by the depositor; ? = inconclusive; · = not tested or not shown; ! = a repeat was not active; [ ] = another dose, or the depositor's remark. Calls come from the whole dose curve; as a rule, active = well fitted curve in the direction sought with a large enough effect; inconclusive = small, poorly fitted or top-dose-only effect, or another doubt; inactive = no such curve, though single readings can be large; an effect the other way counts as inactive or inconclusive. Potency is the fitted concentration of half-maximal effect.

SMILES	HP1b binding inh	BAZ2B block	G9a block	JMJD2A Tudor	Sfp PPTase inh	PLK1 PBD inh
COc1ccccc1Cc1nc2ccccc2n1S(=O)(=O)c1ccc(Cl)cc1	30%	-5%	25µM*	-14%	7%	-7%
COc1ccc(Cl)cc1NS(=O)(=O)c1ccc(S(=O)(=O)N2CCCC2)cc1	28%	-7%	8.9µM*	-8%	-3%	-17%
Cc1cccc(NC(=S)N/C(=N/S(=O)(=O)c2ccccc2)c2ccccc2)c1	-17%	-21%	?	-18%	?	24µM*
COC(=O)c1c(-c2c(Cl)cccc2Cl)noc1C(=O)NNC(=O)N(C)C	13%	-4%	8%[59 µM]	-12%	0%	-4%
COc1ccc(C(CCNCc2ccc(OC(C)C)cc2)C(C)C)cc1 (centres undefined)	22%	-8%	5%	-11%	3%	1%
COc1ccc2oc(C(=O)Nc3nc(-c4ccccn4)cs3)c(C)c2c1	10%	0%	50µM*	-22%	·	-10%
Cc1ccc(NC(=O)c2cccs2)cc1	17%	-1%	-6%[12.7 µM]	0%	12%	-13%
Cc1cccn2cc(CCNC(=O)Cc3cccs3)nc12	28%	-10%	2%	-20%	24%	7%
COC(=O)c1ccccc1NC(=O)c1ccc(COc2cccc3ccccc23)o1	37%	1%	?	1%	56µM*	-13%
COc1cc(CNCc2cc(OC)ccc2OC)cc(OC)c1	?	?	25µM*	28µM*	-5%	8%
COc1ccc(/C=C2\CCC/C(=C\C=N\N(C)C)C2=O)cc1	?	32µM*	?	32µM*	-27%	10%
COc1ccc(/C=C/C(=O)NC(=S)NNC(=O)c2cccnc2)cc1	10%	2%	?	-17%	21%	-2%
COc1ccc(-c2ccccc2C2C3C=CCCC3(C)C(=O)N2Cc2ccccc2)cc1 (centres undefined)	27%	·	·	-19%	-29%	·
COc1ccc2[nH]c3c(C)c4ccncc4c(C)c3c2c1	16%	?	40µM*	-31%	16µM*	-8%
O=c1c2ccccc2nc2n1CCS2	35%	-5%	16%	-2%	10%	-2%
c1ccc(CNc2nc(-c3cccs3)nc3ccccc23)cc1	54%	-2%	10%[59 µM]	-4%	-15%	-1%
COc1ccc(OC)c(C(c2nnnn2C2CCCC2)N2CCN(c3ccccc3F)CC2)c1 (centres undefined)	-2%	50µM*	-5%[59 µM]	-34%	8%	-4%
Cc1ccc(NNC(=O)c2ccno2)cc1Cl	28%	-31%	8.9µM*	-22%	1%	-10%
COc1cc(C)ccc1OCCOCCOc1c(C)cc(C)cc1Br	155%	116%	68%[59 µM]	126%	2%	-3%
N#Cc1ccccc1OCc1cn(CC(=O)c2ccc(O)cc2)nn1	3%	·	·	20µM*	·	24µM*
CC(=O)Nc1ccc(S(=O)(=O)N[C@@H](C)C(=O)N2CCN(c3ccccn3)CC2)cc1	39%	·	·	11%	·	12µM*
CCOCCc1nnc(NC(=O)Cc2c(F)cccc2Cl)s1	20%	2%	·	-8%	9%	-15%
COc1ccc(C(=O)/C=C/c2cccc(OCc3ccccc3)c2)cc1CSCC(=O)O	-31%	45µM*	·	50µM*	-20%	21µM*
Cc1nonc1OCCCNc1ccc([N+](=O)[O-])cc1Cl	29%	-26%	1.3µM*	-26%[57.1 µM]	7%	-8%
Nc1nc(SCC(=O)NCCCO)nc2sc3c(c12)CCC3	2%	-7%	-8%	-8%	19%	-5%
SMILES	HP1b binding inh	BAZ2B block	G9a block	JMJD2A Tudor	Sfp PPTase inh	PLK1 PBD inh
O=C(NCCSCc1c(F)cccc1Cl)c1ccco1	22%	-38%	-41%	-15%	-22%	-2%
O=C(CCCCn1c(=O)c2ccccc2n(Cc2cccc(Cl)c2)c1=O)NCc1ccc2c(c1)OCO2	41%	-3%	1%[59 µM]	6%	·	·
COc1ccc(OC)c(-c2nnc3n2N=C(c2ccccc2OC)CS3)c1	·	·	·	79µM*	?	·
Cc1ccccc1Cn1c(=O)n(CCCCC(=O)NCCc2ccccc2)c(=O)c2ccccc21	38%	-1%	-2%[59 µM]	-8%	·	·
O=c1oc2ccccc2c(N2CCCC2)c1CN1CCCC1	35%	-1%	56µM*	-11%	3%	0%
CC1CCc2nc3ccc(S(=O)(=O)N4CCC(C(=O)N5CCCCCC5)CC4)cc3c(C(=O)O)c2C1 (centres undefined)	-8%	-21%	45µM*	-16%	13%	6%
CCCCN(C)CCNC(=O)c1nn(-c2ccc(OC)c(Cl)c2)c(=O)c2c1c1ccccc1n2C	34%	·	1%[59 µM]	-26%	·	·
CCc1ccccc1OCC(=O)Nc1cc(S(=O)(=O)N(CC)CC)ccc1N1CCOCC1	58%	4%	4%[59 µM]	-25%	·	-18%
COc1cc(C2NCC(c3ccc(Cl)cc3Cl)c3c2[nH]c2ccccc32)cc(OC)c1OC (centres undefined)	?	35µM*	-18%[59 µM]	45µM*	?	?
CCCCOC(=O)c1cccc(NC(=O)c2cc3ccccc3o2)c1	59%	39%	37%[59 µM]	16%	·	·
C=CCn1c(SCC(=O)NCC2CCCO2)nc2scc(-c3ccccc3)c2c1=O (centres undefined)	42%	-11%	13%	-7%	11%	4%
CCCC(=O)Nc1nnc(-c2ccco2)s1	33%	-14%	-6%[12.7 µM]	-12%	32µM*	0%
COc1ccc(Cl)cc1C(=O)NNC(=O)C1CCCO1 (centres undefined)	7%	13%	?	-14%	·	-6%
COc1cc(CNCCNC(=O)c2cccs2)cc(OC)c1OC	-21%	89µM*	·	28µM*	-15%	-2%
COc1ncnc2c1ncn2CCCNCc1ccccc1	·	·	·	·	·	-3%
CCOC(=O)c1c(NC(=O)CSc2ccccc2C(=O)O)sc(C)c1C	-1%	50µM*	-38%	-30%	5%	-17%
Brc1ccc(CSc2nnc(-c3ccco3)o2)cc1	140%	68%	83%	76%	56µM*	6%
COc1cccc(NC(=O)N2CCN3CCCCC3C2)c1 (centres undefined)	29%	8%	-10%[59 µM]	-16%	·	·
COc1ccc2c(c1)O[C@H](c1ccc3c(c1)OCO3)[C@@H](OC(=O)NS(=O)(=O)c1ccc(C)cc1)C2=O	·	·	·	·	13%	·
N=C1/C(=C\c2ccc(-c3cc(Cl)cc(Cl)c3)o2)C(=O)N=C2SC=C(c3ccccc3)N12	12%	-1%	-8%	-19%	-5%	-7%

Screens from PubChem BioAssay.
